Experimental data reported in PubChem BioAssay (NCI).
Compounds without any hit were thinned out: in the full panel of roughly 79,000, 15% have a hit. Cut-off read from the data, not from the text of the source: active = growth inhibition above about 70%; inactive = the rest.

Legend:
[1] = NCI Yeast Anticancer Drug Screen. Data for the wt1 strain (AID 149);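 note: 0% = growth of vehicle-treated wt1 cultures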; settings: S. cerevisiae wt1 strain (SPY 50644) growth inhibition, hits give high values
In short: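 Using yeast strain wt1, compound-induced growth inhibition was determined against vehicle-treated cultures.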

[2] = NCI Yeast Anticancer Drug Screen. Data for the rad50EPP+ strain (AID 151);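 note: 0% = growth of vehicle-treated control cultures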; settings: S. cerevisiae rad50 mutant strain, hits give high values
In short: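 rad50EPP+ yeast treated with test compounds. Readout: growth vs vehicle control.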

[3] = NCI Yeast Anticancer Drug Screen. Data for the rad50 strain (AID 155);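 note: 0% = growth of vehicle-only cultures of the same strain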; settings: S. cerevisiae rad50 strain growth inhibition, hits give high values
In short: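 Relative growth inhibition (compound vs vehicle) was measured in yeast with a defined repair-gene alteration.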

[4] = NCI Yeast Anticancer Drug Screen. Data for the mec2-1 strain (AID 157); settings: S. cerevisiae mec2-1 strain, hits give high values
In short: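 Growth inhibition is read against vehicle-treated controls after compound exposure of the mec2-1 yeast strain, which is defective in DNA damage repair or cell cycle control.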

[5] = NCI Yeast Anticancer Drug Screen. Data for the rad14 strain (AID 159);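 note: 0% = growth of vehicle-treated control cultures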; settings: S. cerevisiae rad14 strain growth inhibition, hits give high values
In short: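 Screen for anticancer potential: a yeast strain altered in DNA damage repair is grown with compound, and reduced growth is quantified against vehicle controls.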

[6] = NCI Yeast Anticancer Drug Screen. Data for the sgs1 mgt1 strain (AID 161);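 note: 0% = growth of cultures given vehicle only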; settings: S. cerevisiae sgs1 mgt1 strain, at 50.0 µM, hits give high values
In short: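 Percent growth inhibition was derived by comparing compound-exposed mutant yeast with vehicle-exposed cultures. The strain carries alterations in DNA damage repair.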

[7] = NCI Yeast Anticancer Drug Screen. Data for the CLN2oe strain (AID 163);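 note: 0% = growth of vehicle-only control cultures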; settings: S. cerevisiae CLN2oe strain, hits give high values
In short: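 Compound-treated yeast; growth vs vehicle ctrl = % inhibition. Genetically altered strain (cell-cycle control).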

[8] = NCI Yeast Anticancer Drug Screen. Data for the cln2 rad14 strain (AID 165);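 note: 0% = growth equal to vehicle treated cultures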; settings: S. cerevisiae cln2 rad14 strain, at 50.0 µM, hits give high values
In short: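 Growth inhibition, relative to vehicle-treated controls, is the read-out. The test organism is a yeast strain with defined genetic alterations, cln2 rad14.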

[9] = NCI Yeast Anticancer Drug Screen. Data for the bub3 strain (AID 167); settings: S. cerevisiae bub3 mutant strain, hits give high values
In short: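 Screening used yeast with an engineered genetic alteration affecting cell cycle control. Compound-exposed cultures were compared with vehicle cultures, and reduced growth was taken as inhibition.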

[10] = NCI Yeast Anticancer Drug Screen. Data for the wt2 strain (AID 169);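 note: 0% = growth of vehicle-treated yeast cultures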; settings: S. cerevisiae wt2 strain growth inhibition, hits give high values
In short: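 Compound exposure of yeast; growth compared with vehicle controls; inhibition reported.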

[11] = NCI Yeast Anticancer Drug Screen. Data for the mlh1 strain (AID 171);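 note: 0% = growth of vehicle-treated control cultures of the same strain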; settings: S. cerevisiae mlh1 strain growth inhibition, hits give high values
In short: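 Compounds are applied to a genetically altered yeast strain, and its growth is compared with that of vehicle-treated cultures to give percent inhibition.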

[12] = NCI Yeast Anticancer Drug Screen. Data for the sgs1 strain (AID 173);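 note: 0% = growth of vehicle-only control cultures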; settings: S. cerevisiae sgs1 mutant, hits give high values
In short: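 Compounds applied to genetically altered yeast; growth compared with vehicle-treated cultures to give % inhibition.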

[13] = NCI Yeast Anticancer Drug Screen. Data for the mlh1 rad18 strain (AID 175); settings: S. cerevisiae mlh1 rad18 strain growth inhibition; at 50.0 µM; hits give high values
In short: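 Cells of a genetically altered yeast strain, deficient in DNA damage repair, were treated with compound. Their growth was then compared with that of vehicle-treated cultures to give inhibition.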

[14] = NCI Yeast Anticancer Drug Screen. Data for the rad18 strain (AID 177); settings: S. cerevisiae rad18 mutant growth inhibition, hits give high values
In short: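 Compounds are applied to a repair-deficient yeast strain, and growth is compared with that of vehicle-treated cultures to give percent inhibition.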

Measured: growth inhibition

CC[C@]1(O)C[C@H]2CN(CCc3c([nH]c4ccccc34)[C@@](C(=O)OC)(c3cc4c(cc3OC)N(C)[C@H]3[C@@](O)(C(=O)OC)[C@H](OC(C)=O)[C@]5(CC)C=CCN6CC[C@]43[C@@H]65)C2)C1
inactive: [1]; at 1.2 µM 1% | [1]; at 3.7 µM -1% | [1]; at 11.0 µM -2% | [1]; at 33.0 µM -1% | [1]; at 100.0 µM -19% | [2]; at 1.2 µM -2% | [2]; at 3.7 µM -3% | [2]; at 11.0 µM -2% | [2]; at 33.0 µM -1% | [2]; at 100.0 µM -6% | [3]; at 1.2 µM -2% | [3]; at 3.7 µM -3% | [3]; at 11.0 µM 2% | [3]; at 33.0 µM -4% | [3]; at 50.0 µM -4.25% | [3]; at 100.0 µM -5% | [4]; at 1.2 µM -2% | [4]; at 3.7 µM 0% | [4]; at 11.0 µM -2% | [4]; at 33.0 µM 1% | [4]; at 50.0 µM -3.3% | [4]; at 100.0 µM -7% | [5]; at 1.2 µM -2% | [5]; at 3.7 µM -4% | [5]; at 11.0 µM 0% | [5]; at 33.0 µM -2% | [5]; at 100.0 µM -3% | [6] 1.35% | [7]; at 1.2 µM -2% | [7]; at 3.7 µM 3% | [7]; at 11.0 µM 1% | [7]; at 33.0 µM -11% | [7]; at 100.0 µM -6% | [8] 24.4% | [9]; at 1.2 µM 1% | [9]; at 3.7 µM 1% | [9]; at 11.0 µM -1% | [9]; at 33.0 µM -7% | [9]; at 50.0 µM 14.3% | [9]; at 100.0 µM -7% | [10]; at 1.2 µM -1% | [10]; at 3.7 µM 0% | [10]; at 11.0 µM -3% | [10]; at 33.0 µM -3% | [10]; at 100.0 µM -4% | [11]; at 1.2 µM 0% | [11]; at 3.7 µM -1% | [11]; at 11.0 µM -1% | [11]; at 33.0 µM -1% | [11]; at 100.0 µM -4% | [12]; at 1.2 µM 0% | [12]; at 3.7 µM -2% | [12]; at 11.0 µM 1% | [12]; at 33.0 µM 1% | [12]; at 100.0 µM -3% | [13] 30.6% | [14]; at 1.2 µM -2% | [14]; at 3.7 µM -3% | [14]; at 11.0 µM -5% | [14]; at 33.0 µM -6% | [14]; at 100.0 µM -7%
